Test results from PubChem BioAssay (NCATS).
Inconclusive results are not listed. A call without a number means that no potency is given here. Active and inactive are the calls of the source. The call rests on the fitted dose curve; in most records, active means well fitted inhibition curve with a large enough effect; inconclusive means small, poorly fitted or top-dose-only effect; inactive means flat fitted curve, though single readings scatter.

Legend:
Assay in all cases: qHTS profiling for inhibitors of Plasmodium falciparum proliferation (AID 504749); further: nearly all actives have a fitted effect of over 60% in size
Conditions in all cases: P. falciparum in erythrocytes, SYBR Green DNA, 72 h; series mostly up to 28.7 µM
CP203 = tested on: CP203
In short: (§1)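 Readout was DNA-dye fluorescence from lysed cultures, ex 485/em 535 nm. Parasitized red cells had grown 72 h with compound; data scaled between 0.29 uM artemisinin and DMSO wells and corrected using vehicle-only plates.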

CP211 = tested on: CP211
In short: as §1

CP215 = tested on: CP215
In short: as §1

CP217 = tested on: CP217
In short: as §1

CP237 = tested on: CP237
In short: as §1

CP238 = tested on: CP238
In short: as §1

CP247 = tested on: CP247
In short: as §1

CP250 = tested on: CP250
In short: as §1

CP252 = tested on: CP252
In short: as §1

CP256 = tested on: CP256
In short: as §1
Potency means the concentration at half of the fitted maximal effect.

C[N+]1(C)CCC(=C(c2ccccc2)c2ccccc2)CC1
Potency (CP203): inactive
Potency (CP211): inactive
Potency (CP215): inactive
Potency (CP217): inactive
Potency (CP237): inactive
Potency (CP238): inactive
Potency (CP247): inactive
Potency (CP250): inactive
Potency (CP252): inactive

N=C(N)N1CCc2ccccc2C1
Potency (CP203): inactive
Potency (CP211): inactive
Potency (CP215): inactive
Potency (CP217): inactive
Potency (CP237): inactive
Potency (CP238): inactive
Potency (CP247): inactive
Potency (CP250): inactive
Potency (CP252): inactive
Potency (CP256): inactive

C=CCN1CCc2nc(N)sc2CC1
Potency (CP203): inactive
Potency (CP211): inactive
Potency (CP215): inactive
Potency (CP217): inactive
Potency (CP237): inactive
Potency (CP238): inactive
Potency (CP247): inactive
Potency (CP250): inactive
Potency (CP252): inactive
Potency (CP256): inactive

CCCCCCCCCCCCCC[N+](C)(C)Cc1ccccc1
Potency (CP203): 6.01 µM (active)
Potency (CP211): 4.26 µM (active)
Potency (CP215): 5.36 µM (active)
Potency (CP217): 5.62 µM (active)
Potency (CP237): 5.62 µM (active)
Potency (CP238): 7.08 µM (active)
Potency (CP247): 5.62 µM (active)
Potency (CP250): 11.2 µM (active)
Potency (CP252): 7.94 µM (active)
Potency (CP256): 7.94 µM (active)

Cc1cc(C)cc(OCC2CNC(=O)O2)c1 (stereo not drawn)
Potency (CP203): inactive
Potency (CP211): inactive
Potency (CP215): inactive
Potency (CP217): inactive
Potency (CP237): inactive
Potency (CP238): inactive
Potency (CP247): inactive
Potency (CP250): inactive
Potency (CP252): inactive
Potency (CP256): inactive

CCc1oc2ccccc2c1C(=O)c1cc(I)c(O)c(I)c1
Potency (CP203): inactive
Potency (CP211): inactive
Potency (CP215): inactive
Potency (CP217): inactive
Potency (CP237): inactive
Potency (CP238): inactive
Potency (CP247): inactive
Potency (CP250): inactive
Potency (CP252): inactive
Potency (CP256): inactive

CCOC(=O)Nc1ccc2c(c1)N(C(=O)CCN1CCOCC1)c1ccccc1S2
Potency (CP203): inactive
Potency (CP211): inactive
Potency (CP215): inactive
Potency (CP217): inactive
Potency (CP237): inactive
Potency (CP238): inactive
Potency (CP247): inactive
Potency (CP250): inactive
Potency (CP252): inactive
Potency (CP256): inactive

Cc1ccccc1OCC(O)CO (stereo not drawn)
Potency (CP203): inactive
Potency (CP211): inactive
Potency (CP215): inactive
Potency (CP217): inactive
Potency (CP237): inactive
Potency (CP238): inactive
Potency (CP247): inactive
Potency (CP250): inactive
Potency (CP252): inactive
Potency (CP256): inactive

Cl/C(=C\n1cncn1)c1ccc(Cl)cc1Cl
Potency (CP203): inactive
Potency (CP211): inactive
Potency (CP215): inactive
Potency (CP217): inactive
Potency (CP237): inactive
Potency (CP238): inactive
Potency (CP247): inactive
Potency (CP250): inactive
Potency (CP252): inactive
Potency (CP256): inactive

CNCCc1ccccn1
Potency (CP203): inactive
Potency (CP211): inactive
Potency (CP215): inactive
Potency (CP217): inactive
Potency (CP237): inactive
Potency (CP238): inactive
Potency (CP247): inactive
Potency (CP250): inactive
Potency (CP252): inactive
Potency (CP256): inactive

NC(=O)c1ccccc1O
Potency (CP203): inactive
Potency (CP211): inactive
Potency (CP215): inactive
Potency (CP217): inactive
Potency (CP237): inactive
Potency (CP238): inactive
Potency (CP247): inactive
Potency (CP250): inactive
Potency (CP252): inactive
Potency (CP256): inactive

CCC(CC)(CC(=O)Nc1cccc(/C=C/c2nc(C3CCC3)cs2)c1)C(=O)O
Potency (CP203): inactive
Potency (CP211): inactive
Potency (CP215): inactive
Potency (CP217): inactive
Potency (CP237): inactive
Potency (CP238): inactive
Potency (CP247): inactive
Potency (CP250): inactive
Potency (CP252): inactive
Potency (CP256): inactive

CC(=O)Nc1ccc(OC(=O)c2ccccc2OC(C)=O)cc1
Potency (CP203): inactive
Potency (CP211): inactive
Potency (CP215): inactive
Potency (CP217): inactive
Potency (CP237): inactive
Potency (CP238): inactive
Potency (CP247): inactive
Potency (CP250): inactive
Potency (CP252): inactive
Potency (CP256): inactive

COc1cc(O)c(C(=O)c2ccccc2)cc1S(=O)(=O)O
Potency (CP203): inactive
Potency (CP211): inactive
Potency (CP215): inactive
Potency (CP217): inactive
Potency (CP237): inactive
Potency (CP238): inactive
Potency (CP247): inactive
Potency (CP250): inactive
Potency (CP252): inactive

CCOC(=O)C(C#N)=C(c1ccccc1)c1ccccc1
Potency (CP203): inactive
Potency (CP211): inactive
Potency (CP215): inactive
Potency (CP217): inactive
Potency (CP237): inactive
Potency (CP238): inactive
Potency (CP247): inactive
Potency (CP250): inactive
Potency (CP252): inactive
Potency (CP256): inactive

CCOc1cc(OCC)c(C(=O)CCC(=O)O)cc1OCC
Potency (CP203): inactive
Potency (CP211): inactive
Potency (CP215): inactive
Potency (CP217): inactive
Potency (CP237): inactive
Potency (CP238): inactive
Potency (CP247): inactive
Potency (CP250): inactive
Potency (CP252): inactive
Potency (CP256): inactive

C[C@@H](O)[C@H]1C(=O)N2C(C(=O)O)=C(S[C@@H]3CN[C@H](CNS(N)(=O)=O)C3)[C@H](C)[C@H]12
Potency (CP203): inactive
Potency (CP211): inactive
Potency (CP215): inactive
Potency (CP217): inactive
Potency (CP237): inactive
Potency (CP238): inactive
Potency (CP247): inactive
Potency (CP250): inactive
Potency (CP252): inactive
Potency (CP256): inactive

O=C(O)P(=O)(O)O
Potency (CP203): inactive
Potency (CP211): inactive
Potency (CP215): inactive
Potency (CP217): inactive
Potency (CP237): inactive
Potency (CP238): inactive
Potency (CP247): inactive
Potency (CP250): inactive
Potency (CP252): inactive
Potency (CP256): inactive

c1ccc(CC2=NCCN2)cc1
Potency (CP203): inactive
Potency (CP211): inactive
Potency (CP215): inactive
Potency (CP217): inactive
Potency (CP237): inactive
Potency (CP238): inactive
Potency (CP247): inactive
Potency (CP250): inactive
Potency (CP252): inactive
Potency (CP256): inactive

CC(=O)Nc1ccc(CC(=O)O)cc1
Potency (CP203): inactive
Potency (CP211): inactive
Potency (CP215): inactive
Potency (CP217): inactive
Potency (CP237): inactive
Potency (CP238): inactive
Potency (CP247): inactive
Potency (CP250): inactive
Potency (CP252): inactive
Potency (CP256): inactive

O=C(O)Cc1csc(-c2ccc(Cl)cc2)n1
Potency (CP203): inactive
Potency (CP211): inactive
Potency (CP215): inactive
Potency (CP217): inactive
Potency (CP237): inactive
Potency (CP238): inactive
Potency (CP247): inactive
Potency (CP250): inactive
Potency (CP252): inactive
Potency (CP256): inactive
